Measurements reported in PubChem BioAssay AID1159580 (chemical genetic matrix, 2015).
Where “and” joins values, the source holds several entries; their conditions need not be identical. Equal values may be shown once. Out of some 5,500 compounds screened, about 2,000 (36%) were called active. About 18% were inconclusive and are not listed. Rule as the data show it: active = normalized growth mostly below about 0.91 (no sharp cut-off); inconclusive = no clear call, values can overlap the other calls; inactive = mostly above about 0.92. The list shows a part of the results.

Assay: chemical genetic growth profiling, strain panel (AID 1159580);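 also: tested at 20 µM; growth read once vehicle control cultures reached saturation at 30 °C; 1 = growth at the plate median or of vehicle wells; lower values mean less growth of the strain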
Settings: S. cerevisiae deletion strains, growth OD

Measured: normalized growth

CC(Oc1ccccc1)C(=O)N[C@@H]1C(=O)N2[C@@H]1SC(C)(C)[C@@H]2C(=O)O (some centres not stated)
inactive: locus YAL013W, strain DEP1, stronger effect = lower value 1.01 | locus YAL021C, strain ccr4, stronger effect = lower value 1 | locus YAL026C, strain drs2, stronger effect = lower value 1.01 | locus YAL030W, strain snc1, stronger effect = lower value 0.987 | locus YBL061C, strain skt5, stronger effect = lower value 1 | locus YBR009C, strain hhf1, stronger effect = lower value 0.997 | locus YBR021W, strain FUR4, stronger effect = lower value 0.999 | locus YBR023C, strain chs3, stronger effect = lower value 0.998 | locus YBR171W, strain sec66, stronger effect = lower value 0.984 | locus YBR229C, strain ROT2, stronger effect = lower value 1.01 | locus YBR231C, strain swc5, stronger effect = lower value 0.995 | locus YBR279W, strain paf1, stronger effect = lower value 1.01 | locus YCL011C, strain gbp2, stronger effect = lower value 0.988 | locus YCL016C, strain dcc1, stronger effect = lower value 0.988 | locus YCL029C, strain bik1, stronger effect = lower value 1.04 | locus YCL061C, strain MRC1, stronger effect = lower value 0.998 | locus YCL069W, strain vba3, stronger effect = lower value 0.981 | locus YCR088W, strain abp1, stronger effect = lower value 0.995 | locus YDL005C, strain med2, stronger effect = lower value 0.999 | locus YDL035C, strain GPR1, stronger effect = lower value 1.01 | locus YDL040C, strain nat1, stronger effect = lower value 0.995 | locus YDL074C, strain BRE1, stronger effect = lower value 1.01 | locus YDL101C, strain DUN1, stronger effect = lower value 1.02 | locus YDL134C, strain PPH21, stronger effect = lower value 1.02 | locus YDL185W, strain tfp1, stronger effect = lower value 1.02 | locus YDL192W, strain arf1, stronger effect = lower value 1.02 | locus YDR001C, strain nth1, stronger effect = lower value 0.994 | locus YDR069C, strain doa4, stronger effect = lower value 1 | locus YDR101C, strain arx1, stronger effect = lower value 1.01 | locus YDR137W, strain rgp1, stronger effect = lower value 1 | locus YDR150W, strain NUM1, stronger effect = lower value 1.01 | locus YDR159W, strain sac3, stronger effect = lower value 1.02 | locus YDR162C, strain NBP2, stronger effect = lower value 1.02 | locus YDR195W, strain ref2 1 | locus YDR297W, strain sur2, stronger effect = lower value 0.994 | locus YDR318W, strain mcm21, stronger effect = lower value 1.03 | locus YDR334W, strain swr1, stronger effect = lower value 0.995 | locus YDR335W, strain msn5, stronger effect = lower value 0.996 | locus YDR388W, stronger effect = lower value 1.02 | locus YDR392W, strain spt3, stronger effect = lower value 0.947 | locus YDR502C, strain sam2, stronger effect = lower value 1.01 | locus YEL003W, strain gim4, stronger effect = lower value 0.993 | locus YEL037C, strain rad23, stronger effect = lower value 0.997 | locus YEL061C, strain CIN8 (second series), stronger effect = lower value 0.988 | locus YEL061C, strain CIN8, stronger effect = lower value 1.01 | locus YER015W, strain faa2, stronger effect = lower value 1 | locus YER016W, strain bim1, stronger effect = lower value 1 | locus YER110C, stronger effect = lower value 1.03 | locus YER111C, strain swi4, stronger effect = lower value 1.01 | locus YER155C, strain BEM2 (second series), stronger effect = lower value 0.994 | locus YER155C, strain BEM2, stronger effect = lower value 0.998 | locus YER167W, strain BCK2, stronger effect = lower value 1.01 | locus YFR010W, strain ubp6, stronger effect = lower value 0.997 | locus YGL078C, strain dbp3, stronger effect = lower value 1.02 | locus YGL086W, strain mad1, stronger effect = lower value 1.01 | locus YGL167C, strain pmr1, stronger effect = lower value 0.999 | locus YGL173C, strain kem1, stronger effect = lower value 1.01 | locus YGL227W, strain vid30, stronger effect = lower value 0.988 | locus YGL240W, strain doc1, stronger effect = lower value 1 | locus YGL248W, strain PDE1, stronger effect = lower value 1.01 | locus YGL253W, strain hxk2, stronger effect = lower value 0.994 | locus YGR078C, strain PAC10, stronger effect = lower value 1.01 | locus YGR135W, strain pre9, stronger effect = lower value 1.02 | locus YGR229C, strain SMI1, stronger effect = lower value 0.999 | locus YGR252W, strain gcn5, stronger effect = lower value 0.994 | locus YHR013C, strain ard1, stronger effect = lower value 0.984 | locus YHR027C, strain rpn1, stronger effect = lower value 0.999 | locus YHR030C, strain SLT2, stronger effect = lower value 1.01 and 1.04 | locus YHR079C, strain IRE1 (second series), stronger effect = lower value 1.02 | locus YHR079C, strain IRE1, stronger effect = lower value 0.999 | locus YHR094C, strain hxt1, stronger effect = lower value 1.02 | locus YHR129C, strain ARP1, stronger effect = lower value 1.01 | locus YHR142W, strain chs7, stronger effect = lower value 0.979 | locus YHR200W, strain rpn10, stronger effect = lower value 1.02 | locus YIL066C, strain RNR3, stronger effect = lower value 1.01 | locus YIL073C, strain SPO22, stronger effect = lower value 1.06 | locus YIL125W, strain kgd1, stronger effect = lower value 1.01 | locus YIR030C, strain dcg1, stronger effect = lower value 1.02 | locus YJL092W, strain hpr5, stronger effect = lower value 0.993 | locus YJL095W, strain BCK1 (second series), stronger effect = lower value 0.995 | locus YJL095W, strain BCK1, stronger effect = lower value 1.04 | locus YJL115W, strain asf1, stronger effect = lower value 0.999 | locus YJL129C, strain trk1, stronger effect = lower value 1 | locus YJL134W, strain LCB3, stronger effect = lower value 1.01 | locus YJL154C, strain vps35, stronger effect = lower value 0.991 | locus YJL164C, strain tpk1, stronger effect = lower value 0.999 | locus YJL166W, strain qcr8, stronger effect = lower value 0.986 | locus YJL168C, strain set2, stronger effect = lower value 1.02 | locus YJL187C, strain SWE1 (second series), stronger effect = lower value 1.02 | locus YJL187C, strain SWE1, stronger effect = lower value 0.997 | locus YJR043C, strain POL32, stronger effect = lower value 1.01 | locus YJR066W, strain TOR1, stronger effect = lower value 0.966
